Drawing on PubChem BioAssay (NCATS), this text covers outcome and Potency for six compounds.

A short description of test [1]: HPAF-II 24hr Apoptosis Induction qHTS against the NCATS CANVASS Library (AID 1347356). The gist of the method:
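Apoptosis induction in HPAF-II pancreatic cancer cells is measured as caspase-3/7 luminescence after a 24-hour exposure to compounds.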

Test [2] can be described thus: HEK293 18hr Apoptosis Induction qHTS against the NCATS CANVASS Library (AID 1347357). An outline of the steps:
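Natural products applied to HEK293 for 18 hr; Caspase-Glo 3/7 readout.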

Test [3] can be described thus: HPAF-II 18hr Apoptosis Induction qHTS against the NCATS CANVASS Library (AID 1347360). An outline of the steps: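 Luminescent DEVD-substrate signal, proportional to caspase activity, is measured in HPAF-II cells after 18-hour treatment across a concentration series; doxorubicin serves as control.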
The nature of test [4]: HEK293 12hr Apoptosis Induction qHTS against the NCATS CANVASS Library (AID 1347361). The gist of the method: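 Luminescent caspase-3/7 signal, proportional to enzyme activity, was recorded from HEK293 cultures in DMEM + 10% FBS treated for 12 hours with titrated natural products (11 points). Doxorubicin (0.1nM - 4uM) served as control.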
Test [5] deals with NAD(P)H diaphorase (Clostridium kluyveri). In words: Diaphorse counterscreen qHTS: Assay Interference Panel against the NCATS CANVASS Library (AID 1347362). An outline of the steps: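 Clostridium kluyveri diaphorase in PBS + 0.01% Tween-20 preincubated 15 min with compounds. Resazurin and NADH then added for 5 min at room temperature in the dark; resorufin fluorescence read (ex 525, em 598).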

Test [6] can be described thus: KB-3-1 Cancer Cell Toxicity qHTS against the NCATS CANVASS Library (AID 1347366). Also: nearly all actives have a fitted effect of over 75% in size. Also: potency is read from the fitted curve at half-maximal effect. The gist of the method: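 Cytotoxicity toward KB-3-1 cells (500/well, DMEM + 10% FBS) was scored by CellTiter-Glo luminescence following 72 hr exposure at 37C, with bortezomib titrated as control.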
The nature of test [7]: qHTS for ATAD5 Antagonist screened against the NCATS CANVASS Library (AID 1347370). Also: nearly all actives have a fitted effect of over 65% in size. Also: potency is read from the fitted curve at half-maximal effect. An outline of the steps: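 HEK293T cells with a stably integrated ATAD5-controlled luciferase reporter were exposed to compounds (11-pt) alongside 10 uM 5-fluorouridine as ATAD5 stabilizer for 16hr at 37C. Viability was read by CellTiter-Fluor fluorescence, then ATAD5 by luminescence.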
Test [8] deals with Nuclear receptor subfamily 1 group I member 3 (Homo sapiens) (UniProt Q14994). In words: qHTS for Constitutive Androstane Receptor (CAR) Antagonist screened against the NCATS CANVASS Library (AID 1347372). Also: potency is read from the fitted curve at half-maximal effect. An outline of the steps:
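HepG2 cells stably carrying hCAR and CYP2B6-2.2kb luciferase reporter, 2500 cells/well, compound with 50 nM CITCO agonist for 24hr at 37C. ONE-Glo luminescence measured CAR activity; CellTiter-Fluor read viability.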

For test [9] the target is unchanged. The experiment in a line: qHTS for Constitutive Androstane Receptor (CAR) Agonist screened against the NCATS CANVASS Library (AID 1347373).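 Also: every well also contained 1.5 µM PK11195 alongside the test compound.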 An outline of the steps: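 CAR agonism is scored as CYP2B6-promoter luciferase induction in a double-stable transfected HepG2 line, where 1.5uM PK11195 is included in each well. Compounds were tested over a 24hr exposure.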

Test [10] can be described thus: 10-beta competent E. coli microbial cell viability qHTS against the NCATS CANVASS Library (AID 1347376). Also: series mostly up to about 46 µM. The gist of the method: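 Cytotoxicity toward competent E. coli is scored from cellular ATP content via BacTiter-Glo luminescence following overnight compound exposure at 37C, 5% CO2.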
Test [11] in a line: qHTS for Inflammasome Signaling Inhibitors: IL-1-beta AlphaLISA screen against the NCATS CANVASS Library (AID 1347379).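 Also: human THP-1 cells primed with LPS then triggered with ATP.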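 As to Potency: secreted IL-1B measured as AlphaLISA emission at 615 nm; potency is read from the fitted curve at half-maximal effect.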 The gist of the method:
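Human THP-1 cells were pretreated 1 hr at 37 °C with compounds (up to 57.5 uM final), then stimulated with LPS (250 ng/mL final) and ATP (1.25 mM final). Secreted IL-1B was read by AlphaLISA after 16 hr.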

Test [12] can be described thus: Cytotoxicity qHTS for assessment of Hepg2 cells membrane integrity screened against the NCATS CANVASS Library (AID 1347387). An outline of the steps: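 Fluorescence proportional to lysed-cell number, from LDH leaking out of HepG2 cells exposed 5 hr at 37C to 0.59 nM - 46 uM compound (11-point qHTS), is measured after 10 min with CytoTox-ONE.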
Test [13] in a line: Secretion counterscreen for inhibitors of the SERCaMP assay screened against the NCATS CANVASS Library (AID 1347390).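 Also: light from luciferase secreted into medium read as a measure of general secretion.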 Also: potency is read from the fitted curve at half-maximal effect. An outline of the steps:
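Natural products are titrated in an 11-point series up to 77 uM onto SH-SY5Y-GLuc STOP cells for 20 h. Secreted reporter activity is measured as coelenterazine-driven luminescence, with Brefeldin A on each plate.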

The nature of test [14]: Vero-766 cells viability qHTS against the NCATS CANVASS Library: Counterscreen for Zika virus inhibition assay (AID 1347394). Also: series mostly up to about 46 µM; nearly all actives have a fitted effect of over 60% in size. An outline of the steps:
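Counterscreen for toxicity: Vero 766 cells exposed 72 h to an 11-point compound series, viability by CellTiter-Glo.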

The nature of test [15]: Viability qHTS for inhibitors of the SERCaMP assay screened against the NCATS CANVASS Library (AID 1347400). Also: nearly all actives have a fitted effect of over 70% in size. Also: potency is read from the fitted curve at half-maximal effect. An outline of the steps:
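Cytotoxicity counter-screen: ATP content (CellTiter-Glo luminescence) of SH-SY5Y-GLuc SERCaMP MJH297 cells after 48 h at 37C with compounds in an 11-point qHTS series.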

Test [16] can be described thus: Redox Reaction Profiling qHTS: Assay Interference Panel against the NCATS CANVASS Library (AID 1347401). Also: potency is read from the fitted curve at half-maximal effect. The gist of the method:
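Compounds in 11-point series incubated with 5 uM resazurin and 200 uM DTT in 50 mM HEPES pH 7.3, 50 mM NaCl. Resorufin fluorescence (Ex 525/Em 598) read before and after 15 min in the dark.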

Test [17] can be described thus: U-118MG Cancer Cell Toxicity qHTS against the NCATS CANVASS Library (AID 1347351). An outline of the steps: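 1000 cells/well seeded and rested 4 h at 37 °C before pin transfer of compounds in an 11-pnt series. Exposure 72 h at 37 °C/5% CO2; viability by CellTiter-Glo luminescence after 15 min at room temperature.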
A short description of test [18]: MCF7 Cancer Cell Toxicity qHTS against the NCATS CANVASS Library (AID 1347369). An outline of the steps: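 This 72 hr qHTS scored MCF7 viability by CellTiterGlo luminescence, with 500 cells/well; bortezomib titration ran as control.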
Test [19] can be described thus: J3T Cancer Cell Toxicity qHTS against the NCATS CANVASS Library (AID 1347371). The gist of the method:
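Viability of the J3T glioma line from dog is scored by ATP luminescence after a 72 hr incubation with natural products.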

Test [20] is described as follows: qHTS for H2AX Agonists against the NCATS CANVASS Library (AID 1347378).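 Also: phospho-H2AX S139 level in CHO-K1 lysates by TR-FRET emission ratio.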 The gist of the method: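 Signal is the 665/620 nm emission ratio from europium cryptate and d2 antibody pair, rising with S139-phosphorylated H2AX. CHO-K1 cells saw test agents for 3 hr at 37C; detection ran 24 hr at room temperature.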

The structures appear in SMILES notation. Records with an inconclusive call do not appear. Active and inactive are the calls of the source. Calls follow the shape of the dose curve; as a rule, active = well fitted curve in the direction sought with a large enough effect; inconclusive = small, poorly fitted or top-dose-only effect, or another doubt; inactive = no such curve, though single readings can be large; an effect the other way counts as inactive or inconclusive.

Sequence of Nuclear receptor subfamily 1 group I member 3 (Homo sapiens) (Q14994 whole entry, looked up): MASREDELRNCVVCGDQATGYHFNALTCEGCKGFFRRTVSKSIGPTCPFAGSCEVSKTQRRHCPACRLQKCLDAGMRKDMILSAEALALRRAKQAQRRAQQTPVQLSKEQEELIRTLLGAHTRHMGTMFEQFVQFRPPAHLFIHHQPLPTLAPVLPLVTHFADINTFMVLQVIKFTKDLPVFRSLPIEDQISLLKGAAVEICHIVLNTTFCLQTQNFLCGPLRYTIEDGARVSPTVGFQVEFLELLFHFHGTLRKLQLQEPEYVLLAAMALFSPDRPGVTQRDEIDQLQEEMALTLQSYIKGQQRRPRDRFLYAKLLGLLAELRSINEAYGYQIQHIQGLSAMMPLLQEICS

On to `C/C(=C\[C@H](C)C(=O)CCCC1CC(=O)NC(=O)C1)[C@@H]1OC(=O)/C=C/CC/C=C/[C@H](O)[C@@H](O)[C@@H]1C`, for which the call in test [1], in test [4], in [10] and in [12] was inactive. Also, the Potency result in [2], in test [3], in test [5], in test [9] and in test [14] was “inactive” in each case. Besides, the Potency in test [6] is 6.62 µM (active); in [7], 2.63 µM (active); in [8], 3.31 µM (active); in [11], 6.11 µM (active); in test [13], 2.72 µM (active); in test [15] it was 3.81 µM (active). For the same compound, the Potency in test [16] was 24.1 µM (active).

For `CC(CCC[C@]1(C)C(=O)C=C[C@@]23C[C@]4(C)O[C@@H](C[C@@H]4[C@H]2O)C31)C(=O)O` (stereo not given in full), the Potency result in test [17], in [2], in test [3], in test [5], in test [6] and in test [18] was “inactive” throughout. Besides, the Potency result in test [7], in test [19], in test [8], in test [9], in test [20] and in [11] was “inactive” throughout. Moreover, the Potency result in test [13], in test [14], in [15] and in test [16] was “inactive” in each case. Besides, the call in [1], in test [4], in test [10] and in test [12] was inactive.

`CC1=C2CC[C@]3(C)[C@H](CC=C4[C@@H]5CC(C)(C)CC[C@@H]5C(=O)[C@H](O)[C@]43C)[C@@]2(C)C=C(O)C1=O`: the compound was classed as inactive in test [1], in test [4], in test [10] and in test [12]. Also, the Potency entry in test [2], in test [3], in test [5], in [6], in [18] and in [19] was “inactive” in each case. For the same compound, the Potency entry in [8], in test [9], in [20], in test [11], in [13] and in test [15] was “inactive” throughout. In addition, the Potency result in test [16] was “inactive”.

`CCCc1c2c([nH]c(=O)c1C)C(=O)c1[nH]c(=O)c(C)c(CCC)c1C2=O`: the Potency result in test [17], in test [2], in test [3], in test [6], in test [18] and in test [7] was “inactive” throughout. Moreover, the Potency entry in test [19], in test [9], in [11], in test [13], in test [14] and in test [15] was “inactive” throughout. Moreover, the call in test [1], in test [4], in test [10] and in test [12] was inactive. Also, the Potency in [16] is 0.857 µM (active).

In the case of `CN1C(=O)C(=O)N2C(=C[C@]3(c4c[nH]c5ccccc45)c4ccccc4N[C@H]23)C1=O`, the Potency result in [17], in test [2], in test [3], in [5], in [6] and in [18] was “inactive” each time. Moreover, the Potency entry in [7], in [19], in [8], in [9], in test [20] and in test [11] was “inactive” in each case. In addition, the Potency result in test [13], in test [14], in test [15] and in test [16] was “inactive” in each case. The result in test [1], in [4], in test [10] and in [12] was inactive.

Turning to `O=C1CC(c2ccc(O)cc2)Oc2cc(O)cc(O)c21` (stereo not given), the Potency entry in [17], in [2], in test [3], in [5], in test [6] and in test [18] was “inactive” in each case. The Potency entry in test [7], in test [19], in test [8], in test [9], in [20] and in test [11] was “inactive” in each case. Also, the Potency entry in [13], in test [14], in test [15] and in test [16] was “inactive” each time. For the same compound, the result in [1], in test [4], in test [10] and in [12] was inactive.
